KAT2A inh = blocks human GCN5L2 histone acetyltransferase; Q92830; GCN5L2 HAT assay, ThioGlo1 CoA-SH fluorescence; Potency, µM (titrated, usually from 58.9 µM), most hits filed as inhibitors; hit rate 0.21% among 390,000
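GCN5L2 (20nM final) in 50mM HEPES, 0.1mM EDTA pH 7.5, 0.01% Tween-20 was preincubated 15 min at room temperature with compound, then given ThioGlo1 (50uM), H3(1-25) peptide (75uM) and acetyl-CoA (70uM); CoA-thiol fluorescence (Ex340/Em540) was read at 0 and 20 min.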
TDP1 cell CPT = growth inhibition of DT40 Tdp1-/-;hTDP1 cells with camptothecin (screen for TDP1 inhibitors); hit rate 12% among 420,000; Potency, µM (titrated, usually from 46.2 µM), most hits filed as inhibitors; chicken DT40 Tdp1-/-;hTDP1 cells + 20 nM CPT, ATP luminescence, 48 h; also: nearly all actives have a fitted effect of over 55% in size
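Chicken DT40 Tdp1-/- cells stably complemented with human TDP1 were seeded at 400 cells/well in medium containing 20 nM camptothecin, exposed to pin-transferred compounds, and grown at 37 °C for at least 48 hr. Viability was read as ATP luminescence.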
VDR inh = vitamin D3 receptor (human) inhibition | VDR-SRC2-3 peptide fluorescence polarization, 2 h | Potency, µM, actives largely listed as inhibitors | hit rate 0.93% among 400,000 | AID 504847
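The screen uses fluorescence polarization to detect compounds that interfere with recruitment of the SRC2-3 coactivator peptide to VDR; plates are read after 2 h at room temperature.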
DT40 TDP1 no CPT = qHTS for Inhibitors of human tyrosyl-DNA phosphodiesterase 1 (TDP1): qHTS in cells in absence of CPT | DT40 Tdp1-/- hTDP1 cells, no CPT, ATP luminescence, 48 h | Potency, µM (series often up to 46.2 µM), most hits filed as inhibitors | hit rate 15% among 420,000; also: nearly all actives have a fitted effect of over 55% in size
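Growth of hTDP1-complemented DT40 Tdp1-knockout cells is measured by ATP luminescence after at least 48 hr compound exposure at 37 °C, with DMSO substituting for the 20 nM CPT used in the parallel screen.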
PLK1 PBD inh = inhibitors of human PLK1 polo-box domain binding; P53350; Plk1 PBD binding of FITC phosphopeptide, fluorescence polarization; Potency, µM, actives largely listed as inhibitors; hit rate 2.8% among 360,000; AID 720504; also: series mostly up to about 57 µM; nearly all actives have a fitted effect of over 65% in size
Target sequence (P53350 whole entry, looked up, the tested form may be a part): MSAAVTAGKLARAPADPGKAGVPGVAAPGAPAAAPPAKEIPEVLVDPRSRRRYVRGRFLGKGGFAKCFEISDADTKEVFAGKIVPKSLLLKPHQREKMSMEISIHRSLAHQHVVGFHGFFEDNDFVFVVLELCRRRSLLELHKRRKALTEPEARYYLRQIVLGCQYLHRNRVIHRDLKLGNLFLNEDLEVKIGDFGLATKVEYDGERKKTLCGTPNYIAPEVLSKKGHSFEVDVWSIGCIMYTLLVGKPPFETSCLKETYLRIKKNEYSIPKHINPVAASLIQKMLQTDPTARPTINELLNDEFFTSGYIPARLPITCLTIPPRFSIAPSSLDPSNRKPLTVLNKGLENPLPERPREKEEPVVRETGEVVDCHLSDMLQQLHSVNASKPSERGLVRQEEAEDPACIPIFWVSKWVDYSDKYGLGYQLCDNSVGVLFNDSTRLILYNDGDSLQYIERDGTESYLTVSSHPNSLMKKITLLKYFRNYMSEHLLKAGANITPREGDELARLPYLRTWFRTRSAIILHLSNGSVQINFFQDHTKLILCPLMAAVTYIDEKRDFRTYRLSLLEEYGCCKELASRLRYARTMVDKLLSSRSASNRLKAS
TDP1 block = TDP1 (human) enzyme inhibition; Potency, µM (top dose mostly 130 µM), actives largely listed as inhibitors; hit rate 0.28% among 350,000; Q9NUW8; recombinant TDP1, AlphaScreen DNA substrate cleavage; also: nearly all actives have a fitted effect of over 40% in size
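AlphaScreen read-out: signal falls as enzyme removes the 3' tyrosine-FITC from a 5'-biotinylated DNA oligo (15 nM, 5 min, RT). Enzyme was E. coli-made recombinant Tdp1 at 1 nM, exposed to compound for 15 min beforehand; beads 10 ug/ml, 10 min.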
Each line names hits and unclear results; the compound was inactive in the other large screens. Shown are actives, neighbours in structure and some others; about 18% of the full set was active somewhere. Calls follow the shape of the dose curve; as a rule, active = well fitted curve in the direction sought with a large enough effect; inconclusive = small, poorly fitted or top-dose-only effect, or another doubt; inactive = no such curve, though single readings can be large; an effect the other way counts as inactive or inconclusive.

Cc1coc2c(C)c3oc(=O)c(CCC(=O)NCCc4ccc(Cl)cc4)c(C)c3cc12	TDP1 cell CPT inconclusive, DT40 TDP1 no CPT 12µM (no result: PLK1 PBD inh)
CN(Cc1ccccc1)C(=O)c1ccc2sc([C@H]3C[C@H](O)[C@@H](CO)O3)nc2c1	none (no result: KAT2A inh, VDR inh, TDP1 block)
CCn1cc2nc(SCC(=O)Nc3ccc(OC)c(OC)c3)n(Cc3ccc(OC)cc3)c(=O)c2n1	TDP1 cell CPT inconclusive, DT40 TDP1 no CPT inconclusive (no result: TDP1 block)
CC(=O)Nc1ccccc1-c1nc2cc(C#N)c(C#N)cc2[nH]c1=O	TDP1 cell CPT 21µM, DT40 TDP1 no CPT 21µM (no result: TDP1 block)
CC(C)c1nn2c(=O)cc(COC(=O)CNC(=O)c3ccccc3)nc2s1	none (no result: PLK1 PBD inh)
COc1ccc(OC)c(CNC(=O)c2cc3ccc4cccnc4c3[nH]2)c1	TDP1 cell CPT inconclusive, DT40 TDP1 no CPT 26µM (no result: PLK1 PBD inh)
O=C(NCCc1ccccc1)c1ccc(Cn2c(SCc3ccc(F)cc3)nc3cccnc32)cc1	TDP1 cell CPT inconclusive (no result: PLK1 PBD inh)
COc1ccc(C(=O)c2c(N)c(C(=O)Nc3cccc(OC)c3)c3ccccn23)cc1	TDP1 cell CPT inconclusive (no result: PLK1 PBD inh)
Cc1cc(C)cc(N(CC(=O)Nc2c(C)cc(C)cc2C)S(=O)(=O)c2c(C)nn(C)c2C)c1	TDP1 cell CPT inconclusive, DT40 TDP1 no CPT inconclusive (no result: PLK1 PBD inh)
O=C(Cn1cncn1)c1ccc(F)cc1F	none
O=C(NCc1ccccc1CN1CCCC1)c1ccc(S(=O)(=O)Nc2ccccc2)cc1	TDP1 cell CPT 21µM, DT40 TDP1 no CPT 13µM (no result: KAT2A inh, VDR inh, TDP1 block)
Cc1ccc(C)c(Nc2cc(C(=O)NC3CCCCC3)c3ccccc3n2)c1	none (no result: PLK1 PBD inh)
COc1ccc(NC(=O)CN(c2ccc(C)cc2)S(=O)(=O)c2c(C)nn(C)c2C)cc1	none
COC(CNS(=O)(=O)c1ccc(Cl)cc1)c1ccccc1 (stereo unspecified)	none
Cc1cccc(-c2ncc(CN3CCCC(CO)(Cc4ccccc4C)C3)cn2)c1 (stereo unspecified)	TDP1 cell CPT 23µM (no result: TDP1 block)
COc1ccc(CCNS(=O)(=O)c2cc(-c3onc(C)c3C)ccc2OC)cc1OC	DT40 TDP1 no CPT inconclusive (no result: PLK1 PBD inh)
CCOc1ccc(/C=N/Nc2cc(=O)n(C)c(=O)n2C)cc1	DT40 TDP1 no CPT inconclusive
CCOC(=O)c1c(C)oc2ncnc(N3CCN(c4cccc(Cl)c4)CC3)c12	TDP1 cell CPT inconclusive, DT40 TDP1 no CPT 16.4µM (no result: PLK1 PBD inh)
C[C@H](CO)N1C[C@H](C)[C@@H](CN(C)Cc2cccc(F)c2)Oc2cc(-c3cccc(C#N)c3)ccc2S1(=O)=O	TDP1 cell CPT inconclusive, DT40 TDP1 no CPT 23µM (no result: KAT2A inh, VDR inh, TDP1 block)
CCCCNC(=S)Nc1ccc(Oc2ccccc2)cc1	TDP1 cell CPT inconclusive, DT40 TDP1 no CPT 21µM, PLK1 PBD inh inconclusive
COc1cc(OC)cc(C(=O)N/N=C/c2ccc(OC)c(COc3ccc(F)cc3)c2)c1	TDP1 cell CPT 2.3µM, DT40 TDP1 no CPT 2.9µM
C=CCn1c2ccccc2c2n[nH]c(=S)nc21	VDR inh inconclusive, DT40 TDP1 no CPT inconclusive
COc1ccc(-n2nc(C(=O)N3CCC(C)CC3)c3c4ccccc4n(C)c3c2=O)cc1Cl	TDP1 cell CPT inconclusive, DT40 TDP1 no CPT inconclusive (no result: PLK1 PBD inh)
Cc1nn(Cc2ccccc2)c2c1C(c1ccc(Cl)cc1)C(C#N)=C(N)O2 (stereo unspecified)	TDP1 cell CPT 18µM, VDR inh inconclusive, DT40 TDP1 no CPT 21µM, PLK1 PBD inh 27µM

Assay outcomes (PubChem BioAssay)
